In all, about 360,000 compounds went through this assay and about 1,100 (0.31%) were called active. The full list was thinned out, with actives kept by preference. A number with no mark means an inactive call. Rule as the data show it: active = activity change below about -80%; inconclusive = mostly about -51% to -80%; inactive = weaker than that.
What follows are compounds tested against RAC-alpha serine/threonine-protein kinase (Homo sapiens) (UniProt P31749) (assay: HTS Assay for Inhibitors of Akt Phophorylation: Primary Screen). Conditions: Neuro2A IGF-stimulated pAkt S473 HTRF, 20 min; at 50 µM, hits give low values.
Procedure, shortened: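 Neuro2A cells in DMEM with 0.5% FBS, overnight at 37 deg C, given compound at single 50 µM final, then IGF (6 nM final) for 20 min at 37 deg C. Lysed; phospho-Akt Ser473 by HTRF after 24 h, 665/615 ratio.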
% is scaled to controls: 0 for no effect and ±100 for the full control effect.

| SMILES | activity change |
| --- | --- |
| Cc1cccc(-n2c(Cc3cc(=O)[nH]c(=O)[nH]3)nnc2SC(C)C)c1 | inactive |
| O=C1CC2(CCCC2)C(=O)N1CN1CCN(S(=O)(=O)c2ccc(F)cc2F)CC1 | inactive |
| CC(CN1CCCCC1)OC(=O)c1ccccc1Cl (stereo unspecified) | -96.5% (active) |
| O=C(NNC(=O)C1CCN(c2ncccn2)CC1)c1ccccc1 | inactive |
| CCCCCn1nnnc1-c1nc2cc3ccccc3cc2[nH]c1=O | inactive |
| CC(C)N1C(=O)c2ccccc2NC(=O)C1C(=O)NCc1cccs1 (stereo unspecified) | inactive |
| COc1ccc(-c2nc3ccccc3n2CCC(C)C)cc1OC | -7.53% |
| Cc1cccc(C(=O)Nc2ccc(Oc3cnccn3)cc2)c1 | inactive |
| COC(=O)C1(C(=O)OC)C[C@H](c2ccccc2)N(Cc2ccccc2OC)[C@@H]1c1ccccc1 | inactive |
| OCCC#Cc1ccc(N2C(c3ccsc3)=Cc3ccc(F)cc3C2c2c[nH]c3ccccc23)cc1 (stereo unspecified) | inactive |
| CO[C@@H]1CN(C)C(=O)c2cc(NC(=O)C3CC3)ccc2OC[C@H](C)N(C(=O)CN2CCOCC2)C[C@@H]1C | inactive |
| CN1OC[C@@H]2CN[C@H](c3ccc(-c4ccccc4)cc3)C[C@@H]21 | inactive |
| O=C1c2oc3ccccc3c(=O)c2C(c2cccc(O)c2)N1c1ccccn1 (stereo unspecified) | inactive |
| COC(=O)c1c(C)[nH]c(C(=O)/C=C/c2ccc(Cl)cc2)c1C | inactive |
| Cc1noc(C)c1S(=O)(=O)N(CC(=O)NCc1ccc(Cl)cc1)c1ccc2c(c1)OCO2 | inactive |
| COc1cccc(-c2ccc3c(c2)N(Cc2ccccc2OC)C(=O)C(C)S3)c1 (stereo unspecified) | inactive |
| Cc1cn(C)c(=O)n(C)c1=O | inactive |
| Cc1cccc(C)c1NC(=O)C(c1cccc2ccccc12)n1c(=O)c(-c2ccco2)nc2ccccc21 (stereo unspecified) | inactive |
| Cc1cccc2nc(CNc3ccc(F)cc3)cn12 | -128% (active) |
| COCCN1C(=O)C(=O)/C(=C(/O)c2ccc(S(=O)(=O)N3CCOCC3)cc2)C1c1ccc(O)c(OC)c1 (stereo unspecified) | inactive |
| Cc1cc(C)cc(NS(=O)(=O)c2ccc(Oc3ncc(C(F)(F)F)cc3Cl)cc2)c1 | -13.6% |

| SMILES | activity change |
| --- | --- |
| CC1(C(=O)NCc2ccccc2)CN(S(C)(=O)=O)CC(=O)N1CC(F)(F)F (stereo unspecified) | inactive |
| COc1ccc(N2c3ccccc3CN(Cc3ccccc3)[C@@H](C)[C@H]2Cc2ccc(-c3ccccc3)cc2)cc1 | inactive |
| CCCCNC(=S)N/N=C1\CCCCc2ccccc21 | inactive |
| C=CCNC(=O)CCCC(=O)NCC=C | -102% (active) |
| NNC(=O)CSc1nnc(-c2ccccc2)n1-c1ccccc1 | inactive |
| CCN(C(=O)CSc1ncnc2c1cnn2-c1ccccc1)C1CCS(=O)(=O)C1 (stereo unspecified) | inactive |
| CCOC(=O)CN(C(=O)CN1CCOCC1)c1ccc(Br)cc1 | 1.02% |
| Cc1ccc(C(=O)Nc2c(-c3ccccc3)[nH][nH]c2=O)cc1 | inactive |
| NS(=O)(=O)c1ccc(CCNC(=O)NC2CCCCC2)cc1 | inactive |
| C=CCC1(C(=O)N(C)Cc2ccccc2)CCN(C(=O)OC(C)(C)C)CC1 | inactive |
| CCC(C(=O)Nc1c(C)cccc1C)n1c(-c2cc(C)cs2)nc2ccccc21 (stereo unspecified) | inactive |
| COC(=O)c1c(NC(=O)CCN2CCOCC2)sc2c1CCCC2 | inactive |
| Cc1ccc(-c2nc(C#N)c(NCCCn3ccnc3)o2)cc1 | inactive |
| O=C1C(=O)N(CCN2CCOCC2)C(c2ccccn2)/C1=C(/O)c1ccc(Cl)cc1 (stereo unspecified) | -111% (active) |
| N#Cc1c(NC(=O)CSc2nc3ccccc3c(=O)n2Cc2ccco2)sc2c1CCCC2 | -91.1% (active) |
| FC(F)(F)c1cc(-c2ccco2)nc(NCc2ccc(Cl)cc2)n1 | -102% (active) |
| CN(C)c1ccc(Nc2c3c4c(cccc4n(C)c2=O)C(=O)c2ccccc2-3)cc1 | inactive |
| Cc1cccc(C)c1NC(=O)CCS(=O)(=O)c1cccc2nsnc12 | -101% (active) |
| CCc1c(Nc2ccccc2C)nc(N)[nH]c1=O | inactive |
| CC(=O)Nc1ccc(S(=O)(=O)N(C)CC(=O)NCCC2=CCCCC2)cc1 | inactive |
| Cc1cccc(C(=O)Nc2ccc(C(=O)/C=C/c3cccs3)cc2)c1 | -121% (active) |

| SMILES | activity change |
| --- | --- |
| O=C(CN1C(=O)CCS(=O)(=O)c2ccccc21)NCc1ccc(F)cc1 | 11.8% |
| O=C(NC1CCCCC1)C(c1cc2ccccc2o1)n1c(=O)c(-c2ccco2)nc2ccccc21 (stereo unspecified) | inactive |
| Cn1cnc(S(=O)(=O)N2C[C@@H](O)COC[C@@H]3O[C@H](CC(=O)NC4CCC4)CC[C@H]32)c1 | inactive |
| N#Cc1c(N)nc2c3c(sc(=N)c2c1N)NC(=O)CC3c1ccccc1Cl (stereo unspecified) | -87.7% (active) |
| Cc1noc(COc2ccccc2OCc2onc(C)c2Cl)c1Cl | -112% (active) |
| COc1nc(NCc2ccc(Cl)cc2)nc(OC)n1 | 1.36% |
| CC1(C(=O)Nc2ccc3c(c2)OCCO3)CN(S(C)(=O)=O)CC(=O)N1Cc1cccc(F)c1 (stereo unspecified) | inactive |
| Cc1cccc(C(=O)OC(C)CN2CCCC2)c1 (stereo unspecified) | inactive |
| CSc1nc2c(c(=O)[nH]1)C(c1cccc(Cl)c1Cl)CC(=O)N2 (stereo unspecified) | inactive |
| N#Cc1ccc(C(C(=O)NCc2ccccc2)n2c(=O)c(-c3ccco3)nc3ccccc32)cc1 (stereo unspecified) | inactive |
| O=C(O)CCSc1nnc(-c2ccccc2)n1-c1ccccc1 | -109% (active) |
| O=C(N[C@H]1CC[C@H](CC(=O)N2CCCCC2)O[C@@H]1CO)c1cccc(F)c1 | inactive |
| CCOCCn1c(-c2ccccc2)nc2ccccc21 | inactive |
| Cc1ccc2nc(Nc3ncc4c(n3)CC(C)(C)CC4=O)nc(C)c2c1 | inactive |
| Cc1cccc(C2C3=C(CCCC3=O)N=C3c4ccccc4C(=O)C32)c1 (stereo unspecified) | inactive |
| C=CCNC(=O)CC12CC3CC(C1)CC(CC(=O)NCC=C)(C3)C2 | inactive |
| Cc1nc2cc(NC(=O)CSc3nc4c(C)cccc4cc3C#N)ccc2s1 | -95.1% (active) |
| COc1ccc(N2C(=O)CCC(C(=O)N(C)C3CCCCC3)C2c2ccc(OC)c(OC)c2)cc1 (stereo unspecified) | inactive |
| Cc1cc(=O)n2nc(N3CCC(C(=O)Nc4c(F)c(F)c(F)c(F)c4F)CC3)sc2n1 | inactive |
| N#Cc1nc(Cc2ccccc2)oc1NCCc1ccccc1 | -105% (active) |
| CCN1C(=O)/C(=C\N2CCOCC2)SC1=S | inactive |

| SMILES | activity change |
| --- | --- |
| Cc1cccc(C(=O)Nc2ccc3c(c2)C(=O)N(CC(C)C)C3=O)c1 | inactive |
| COc1cc(OC)c(NS(=O)(=O)c2cn(C)cn2)cc1Cl | inactive |
| CC(C)c1cc(Cn2c3ccccc3c(=O)n2C(C)Cn2cc(C3CC3)nn2)on1 (stereo unspecified) | inactive |
| Cc1nnc(N/N=C/c2ccccn2)[nH]c1=O | inactive |
| CCOc1ccc(NC(=O)CCS(=O)(=O)c2cccc3nsnc23)cc1 | inactive |
| Cc1cc(Br)cn2c(Cc3ccccc3C(F)(F)F)c(-c3ccc(Cl)cc3)nc12 | inactive |
| CC(NC(=O)C(=O)Nc1nccs1)c1ccccc1 (stereo unspecified) | inactive |
| CC1(C(=O)O)CCCN(C(=O)/C=C/c2ccccc2)C1 (stereo unspecified) | inactive |
| Cc1ccc(N(Cc2ccccc2O)C(=O)c2ccccc2F)cc1 | inactive |
| COc1ccc(NC(=O)C(c2ccncc2)n2c(=O)c(-c3cc4ccccc4[nH]3)nc3ccccc32)cc1 (stereo unspecified) | inactive |
| Cc1cc(NC(=O)CSc2nc3c(cc2C#N)CCCCC3)no1 | inactive |
| CSCCC(C(=O)NC(C)(C)C)n1c(-c2ccccc2)nc2ccccc21 (stereo unspecified) | inactive |
| CCOC(=O)C1CCN(C(=O)C2CCN(S(=O)(=O)c3c(C)noc3C)CC2)CC1 | inactive |
| C=C1C(=O)OC2C1CCC(C)=CCCC1(C)OC21 (stereo unspecified) | inactive |
| CC(C)OC(=O)CC(=O)CC(O)c1cccc([N+](=O)[O-])c1 (stereo unspecified) | inactive |
| CC1CC(C)CN(CCCNC(=O)c2csc3c2CCCCC3)C1 (stereo unspecified) | inactive |
| Cc1ccc(S(=O)(=O)N2CC3C(=O)C[C@@H](c4ccccc4Cl)N(S(=O)(=O)c4ccc(C)cc4)C3CC2c2ccccc2)cc1 (stereo partly specified) | inactive |
| COc1nc(OC)nc(N(C)CCO)n1 | -113% (active) |

— PubChem BioAssay AID651550 (National Center for Advancing Translational Sciences (NCATS), 2012)
